Laboratory results reported in the supplement of paper PMC6555819.

Experiments:
Assay in all cases: PBM binding z-score (relative to random genomic background probes); higher = stronger binding; sequences stand for … in GC…GCGATTGACAGCGTAGAATGAAGG
[1] = system: FXR:RXRa (NR concentration 270 nM, RXRa partner concentration 90 nM)
In short: (§1)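 Custom Agilent 4×180K protein-binding microarrays carried double-stranded probes, each with a 34-nt variable region. These regions held direct-repeat seeds, single-nucleotide variants, half-site ablations and random human genomic background sequences. Ligand-free nuclear receptor dimers were incubated on the arrays for 1 h, antibodies against each partner (one per run) detected binding, and scanned fluorescence was regression-normalized. Binding z-scores take the random background probes as reference.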

[2] = system: LXRa:RXRa (NR concentration 270 nM, RXRa partner concentration 90 nM)
In short: as §1

[3] = system: LXRa homodimer (NR concentration 270 nM)
In short: as §1

[4] = system: LXRb:RXRa (NR concentration 270 nM, RXRa partner concentration 90 nM)
In short: as §1

[5] = system: LXRb homodimer (NR concentration 270 nM)
In short: as §1

[6] = system: PPARa:RXRa (NR concentration 270 nM, RXRa partner concentration 90 nM)
In short: as §1

[7] = system: PPARg:RXRa 270nM:90nM, anti-RXR (NR concentration 270 nM, RXRa partner concentration 90 nM)
In short: as §1

[8] = system: PPARg:RXRa 30nM:10nM, anti-RXR (NR concentration 30 nM, RXRa partner concentration 10 nM)
In short: as §1

[9] = system: PPARg:RXRa 90nM:30nM, anti-RXR (NR concentration 90 nM, RXRa partner concentration 30 nM)
In short: as §1

[10] = system: PPARg:RXRa DBDmut IVT, anti-RXR (DBD mutation: RXRa K156A/R161A, NR concentration 270 nM, RXRa partner concentration 90 nM)
In short: as §1

[11] = system: PPARg:RXRa IVT, anti-PPARg (NR concentration 270 nM, RXRa partner concentration 90 nM)
In short: as §1

[12] = system: PPARg DBDmut:RXRa IVT, anti-PPARg (DBD mutation: PPARg1 K132A/R137A, NR concentration 270 nM, RXRa partner concentration 90 nM)
In short: as §1

[13] = system: PPARg DBDmut IVT, anti-PPARg (DBD mutation: PPARg1 K132A/R137A, NR concentration 270 nM)
In short: as §1

[14] = system: PPARg homodimer (NR concentration 180 nM)
In short: as §1

[15] = system: PXR:RXRa (NR concentration 270 nM, RXRa partner concentration 90 nM)
In short: as §1

[16] = system: PXR homodimer (NR concentration 270 nM)
In short: as §1

[17] = system: RARa homodimer (NR concentration 270 nM)
In short: as §1

[18] = system: RARb:RXRa (NR concentration 270 nM, RXRa partner concentration 90 nM)
In short: as §1

[19] = system: PPARg:RXRa (NR concentration 180 nM, RXRa partner concentration 90 nM)
In short: as §1

[20] = system: RARa:RXR (NR concentration 270 nM, RXRa partner concentration 90 nM)
In short: as §1

Row | Sequence | PBM binding z-score [1] | PBM binding z-score [2] | PBM binding z-score [3] | PBM binding z-score [4] | PBM binding z-score [5] | PBM binding z-score [6] | PBM binding z-score [7] | PBM binding z-score [8] | PBM binding z-score [9] | PBM binding z-score [10] | PBM binding z-score [11] | PBM binding z-score [12] | PBM binding z-score [13] | PBM binding z-score [14] | PBM binding z-score [15] | PBM binding z-score [16] | PBM binding z-score [17] | PBM binding z-score [18] | PBM binding z-score [19] | PBM binding z-score [20]
1 | CCTAGTGGGCCAAAGGTCATTGATTCCAATGCTC | 5.47 | 5.18 | 3.76 | 5.23 | 0.768 | 6.76 | 10.7 | 13.5 | 12.9 | 5.71 | 7.73 | 2 | 0.985 | 7.49 | 5.83 | 3.2 | 3.01 | 4.62 |  | 
2 | AGTCAAATTTCACTAGGTAACGTAAGATTCAGCT | -0.177 | -0.14 | -0.0488 | 0.0425 | 0.175 |  | 0.334 | 0.197 | -0.0408 | 1.53 | 2.38 | 0.835 | 0.824 | 0.334 | 0.334 | -0.0218 | 1.44 |  | 0.5 | 0.0458
3 | CAATCTAGGTCACAGAGGTCAAAGTCCGTGCGTA | 7.18 | 7.04 | 7.96 | 6.3 | 2.8 | 6.7 | 8.69 | 7.34 | 9.13 | 9.1 | 9.25 | 7.18 | 5.24 | 7.14 |  | 11.9 | 3.61 | 5.46 |  | 7.89
4 | CAAAGTAGGTCACCGGAAGGTCAAAGTCCGCATG | 6.09 | 6.41 | 5.29 | 5.63 | 1.43 | 6.43 | 8.21 | 6.7 | 8.45 | 8.84 | 9.1 | 4.14 | 2.62 | 6.69 | 6.22 | 1.73 | 2.1 | 5.39 |  | 7.55
5 | CAAACTAGGTCACCGGAAGGTCAAAGTTCGCATG | 6.72 | 6.36 | 5.74 | 5.3 | 1.86 | 6.44 | 8.11 | 6.06 | 8.3 | 8.66 | 9.06 | 4.1 | 1.26 | 7.21 | 6.49 | 3.62 | 3.06 | 5.44 |  | 
6 | TCATATAGGTTAAAGGTGAAAGTCGGTGTGGTAA | 4.54 | 4.09 | 0.882 | 3.59 | 0.683 | 6.28 | 9.55 | 10.5 | 11.5 | 6.74 | 6.73 | 2.27 | 1.26 | 3.22 | 3.73 | 0.749 | 2.29 | 2.9 |  | 6.33
7 | CCAGACAGGTGAAAGGTCACTCAGTCTGGTACGC | 5.43 | 5.49 | 2.57 | 4.91 | 0.389 | 6.31 | 8.84 | 7.76 | 8.99 | 2.78 | 5.19 | 0.814 | 0.242 | 3.92 | 5.74 | 1.88 | 1.75 | 4.91 |  | 
8 | CCTACTGGGCCAAAAAGGCCATTGATGCCGATAA | -0.133 | -0.247 | -0.15 | -0.244 | -1.1 | 0.629 | 0.7 | -0.443 | 0.151 | 2.77 | 2.4 | 0.199 | -0.751 | 0.287 |  | -0.211 | -0.317 | 0.816 |  | -0.0899
9 | ATCTCTAGGTAAATGTTCAGTGAATCCCGAGGAT | 0.0255 | -0.125 | -0.0436 | -0.389 | 0.584 | 0.133 | 1.01 | 0.602 | 0.967 | 2.02 | 1.64 | 1.6 | 0.892 | 0.258 | -0.0966 | 0.236 | 0.709 | 0.211 |  | 0.0149
10 | GATACAGGGTCAGCTAGAGGTCAGAGTATGGAAA | 6 | 5.81 | 3.45 | 4.98 | 0.386 | 5.57 | 5.22 | 1.99 | 3.52 | 1.65 | 3.52 | 0.365 | -0.0888 | 6.51 | 5.99 | 1.34 | 1.59 | 5.32 |  | 
11 | AGACAAAGTTCAGGACGAGGTAACGTAAAGCACG | 4.35 | 3.92 | 0.814 | 1.95 | -0.0251 |  | 2.93 | 1 | 1.97 | -0.362 | 0.619 | 0.472 | 0.977 | 1.38 | 3.02 | 0.806 | 0.776 | 4.18 | 2.53 | 3.06
12 | CGTCCAAGGTCAAAGGTCACTGAAGAGATGACGG | 8.77 | 7.26 | 4.53 | 7.05 | 2.19 | 7.23 | 9.43 | 11 | 11.1 | 4.24 | 6.37 | 2.37 | 1.21 | 2.49 |  | 2.15 | 3.47 | 5.96 |  | 9
13 | CGTCCAAGGTCAAAGGTCAGGGAAGAGATGACGG | 8.68 | 6.78 | 3.32 | 6.96 | 1.53 |  | 9.03 | 8.32 | 9.6 | 3.65 | 6.24 | 1.42 | 0.451 | 3.19 | 7 | 1.61 | 2.57 |  | 11 | 8.27
14 | CGTCCAAGGTCAGCAGGTCAGAGAAAGCGACGTG | 6.51 | 4.01 | 0.793 | 3.26 | -0.208 | 4.78 | 5.15 | 1.61 | 3.69 | 3.52 | 3.72 | 0.0227 | -0.591 | 6.44 | 4.02 | 0.651 | 2.67 | 5.39 |  | 5.74
15 | CTAACTAGGTCACGAAAGGTCAAAGTCGAATGAC | 7.37 | 8.22 | 7.7 | 7.44 | 2.3 | 6.57 | 8.24 | 7.33 | 8.68 | 8.88 | 9.03 | 2.32 | 2.06 | 5.96 | 6.97 | 3.14 | 2.75 | 5.6 |  | 7.47
